Tau ThT inhib: inhibitors of human tau fibril formation, thioflavin T binding. P10636. recombinant tau K18 P301L, heparin-induced fibrillization, ThT fluorescence. Potency, µM (titrated, usually from 57.4 µM), for inactives: at the top dose activity, negative = inhibition, hits mostly inhibitors. 270,000 compounds, 2.1% hits; further: nearly all actives have a fitted effect of over 55% in size
Target sequence (P10636 561-689 P618L limits assumed): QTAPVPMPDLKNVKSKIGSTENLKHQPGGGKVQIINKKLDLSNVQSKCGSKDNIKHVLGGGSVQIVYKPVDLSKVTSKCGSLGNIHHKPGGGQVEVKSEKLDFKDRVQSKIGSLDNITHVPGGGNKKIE
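Heparin-induced fibrillization of the P301L-mutant K18 repeat-domain fragment of human tau was followed by ThT binding in quantitative high-throughput format.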
TRb-SRC2 inh: TRbeta-SRC2 interaction inhibition; P10828; TRbeta-SRC2 peptide binding, fluorescence polarization; receptor liganded with 1 µM T3; Potency, µM (top dose mostly 106 µM), for the others: at the highest dose activity change, negative = inhibition, most hits filed as inhibitors; 280,000 compounds, 0.065% hits; AID 1469;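 further: plate controls were bound peptide for no effect and peptide without receptor for full effect; nearly all actives have a fitted effect of over 50% in size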
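Assay buffer: 20 mM Tris-HCl, 100 mM NaCl, 10% glycerol, 1 mM EDTA, 0.01% NP-40, 1 mM DTT, 1 uM T3, 5% DMSO; TRb LBD 0.6 uM, Texas Red SRC2 20 nM; FP after 5 hr.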
Tau FP inhib: tau fibrillization inhibition (FP); P10636; K18 P301L tau heparin fibrillization, Alexa594 FP, 6 h; Potency, µM (doses to about 57.7 µM), inactives show at the top dose activity, negative = inhibition, actives largely listed as inhibitors; 280,000 compounds, 0.39% hits; AID 1468; further: nearly all actives have a fitted effect of over 55% in size
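Quantitative HTS format: compounds meet 15 uM recombinant K18 P301L tau and Alexa 594-tau tracer in 100 mM sodium acetate pH 7; 20 uM heparin triggers fibrillization at 37 C over 6 hr; FP gives the signal.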
Tau fluor counter: counter-screen for tau fibril formation inhibitors; tau K18 P301L Alexa594 fluorescence, heparin fibrillization; Potency, µM (highest dose often 57.7 µM), for the others: at the top dose activity change, negative = decrease; 280,000 compounds, 0.93% hits; further: nearly all actives have a fitted effect of over 55% in size
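Human tau K18 P301L (15 uM unlabeled, 0.24 uM Alexa 594-labeled) in 100 mM sodium acetate pH 7 with 20 uM heparin, 6 hr at 37 C. ThT 30 uM added, 1 hr ambient; Alexa 594 FP and total fluorescence read at 555/632 nm.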
TR SRC2 fluor cs: counter-screen for TRb-SRC2 inhibitors: fluorescence interference; TRb/SRC2 Texas Red total fluorescence interference; Potency, µM (doses to about 106 µM), for the others: at the highest dose fluorescence change, negative = quenching; 280,000 compounds, 0.29% hits; AID 1479; active means well fitted curve in either direction with a large enough effect; inconclusive means small, poorly fitted or top-dose-only effect
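Human TRβ ligand-binding domain (0.6 uM) and Texas Red SRC2 peptide (20 nM) in Tris buffer with 1 uM T3 and 5% DMSO were incubated with pinned compound for 5 hr at ambient temperature. Total fluorescence was computed as S + 2P (555/632 nm).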
RGS12 GoLoco inh: blocks human Gai1 binding to RGS12 GoLoco peptide, red readout | 230,000 compounds, 0.44% hits | Gai1:RGS12 GoLoco peptide FP, rhodamine, 10 min | Potency, µM (highest dose often 61.6 µM), for the others: top-dose activity, negative = inhibition, most hits filed as inhibitors | P63096; active means well fitted inhibition curve with a large enough effect, not every such curve was filed as active; inactive means no such curve, though single readings can be large or run the other way; further: nearly all actives have a fitted effect of over 30% in size
Target sequence (P63096 whole entry, looked up): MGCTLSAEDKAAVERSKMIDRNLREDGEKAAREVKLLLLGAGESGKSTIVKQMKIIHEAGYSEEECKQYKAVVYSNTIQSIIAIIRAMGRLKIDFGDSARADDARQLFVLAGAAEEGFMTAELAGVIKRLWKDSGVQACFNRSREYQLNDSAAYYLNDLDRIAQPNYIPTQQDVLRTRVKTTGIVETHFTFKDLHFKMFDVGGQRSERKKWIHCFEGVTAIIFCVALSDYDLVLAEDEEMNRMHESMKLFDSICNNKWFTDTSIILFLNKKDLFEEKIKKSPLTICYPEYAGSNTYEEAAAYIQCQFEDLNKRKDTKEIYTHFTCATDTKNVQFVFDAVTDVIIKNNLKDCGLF
Active calls of the source: *; u = inconclusive; x = not tested or not shown; [ ] = dose if it differs, or a comment. Rows were chosen to be rich in hits. Some 3.2% of all compounds tested hit in one or more screens of this group. Unless noted, the call rests on the fitted dose curve; in most records, active means well fitted curve in the direction sought with a large enough effect; inconclusive means small, poorly fitted or top-dose-only effect, or another doubt; inactive means no such curve, though single readings can be large; an effect the other way counts as inactive or inconclusive. Unless noted, on the % scale 0 is the no-effect control and ±100 the full control effect; potency means the concentration at half of the fitted maximal effect.

SMILES	Tau ThT inhib	TRb-SRC2 inh	Tau FP inhib	Tau fluor counter	TR SRC2 fluor cs	RGS12 GoLoco inh
COc1ccc(-c2ccc(C(C)=O)cc2)cc1C1C2C=CCCC2(C)C(=O)N1Cc1ccccc1 (stereo unspecified)	x	0%	x	x	-4%	x
COc1ccc(-c2cc([C@H](O)C3CCCCN3)c3ccccc3n2)cc1 (stereo partly specified)	x	x	x	x	x	7%[14.2 µM]
COc1ccccc1Nc1cc(C(=O)NCCCN(C)c2ccccc2)c2ccccc2n1	-12%	-4%	10%	u	-11%	x
O=C1CCCC/C1=C\Nc1ccc(O)cc1	16µM*	45µM*	u	u	u	-28%
COC(=O)N[C@@H](CCc1ccccc1)/C(C(=O)OC)=C(\C)NCc1ccccc1	0%	-3%	4%	2%	-1%	6%
N/C(=N\OC(=O)/C=C/c1ccccc1)c1ccncc1	-12%	-6%	2%	-5%	-2%	10%
CCN1/C(=C\c2ccc3cc(C)ccc3[n+]2CC)Sc2cc(C)c(C)cc21	7.9µM*	9%	u	u	-2%	204%
CN1C(=O)C2(NC(=O)c3ccccc3N2C)c2ccccc21 (stereo unspecified)	-1%	-1%	-1%	-2%	-1%	-11%
COc1ccc(C2C3C=CCC(c4cccc(/C=C/c5ccccc5)c4)C3C(=O)N2Cc2ccccc2)cc1Cl (stereo unspecified)	x	0%	x	x	0%	x
CCOc1ccc(N2C(=O)S/C(=C\c3ccc(O)c(OC)c3)C2=O)cc1	u	-7%	-4%	u	-2%	4%
COc1cc(NC(=O)c2ccco2)c(OC)cc1NC(=O)Nc1ccc(Cl)cc1	u	3%	12%	8.9µM*[quencher]	-5%	4%
CO[C@@H]1c2cc(F)ccc2/C(=C\CCOC(=O)C/C=C/c2ccccc2)[C@H]1C	u	-3%	u	-17%	-1%	-6%
COCOc1c2c(c(OCOC)c3c(OCOC)cccc13)/C(=N/NS(C)(=O)=O)C1=C2CCCC1	-14%	2%	5%	-16%	-1%	-8%
COc1ccc(C2=C(Nc3ccc(C)cc3)c3ccccc3C2=O)cc1	-13%	-9%	5%	-23%	2%	14%
COCC(=O)C(C(=O)OC)[C@H](CCc1ccccc1)NC(=O)OC (stereo partly specified)	3%	4%	3%	2%	-2%	-3%
O=C(Nc1ccc(Cl)c(Cl)c1)Nc1ccc(N2CCCC2)c(S(=O)(=O)Nc2ccccc2Cl)c1	u	-3%	-9%	4µM*[quencher]	-1%	3%
CCOc1ccccc1NC(=O)c1sc2nc(C)cc(C)c2c1N	-7%	7%	-2%	-14%	2%	x
Cc1ccc(-n2sc3ccccc3c2=O)cc1S(=O)(=O)N1CCCCC1	16µM*	0%	32µM*	-19%	-3%	28µM*
CCCn1cc(S(=O)(=O)c2ccccc2)c(=O)c2cc(F)c(N3CCCC3)cc21	0%	-1%	3%	12%	-7%	x
C[C@@H]1C(=O)O[C@@H]1[C@@H](C)CO[Si](c1ccccc1)(c1ccccc1)C(C)(C)C	x	-8%	x	x	-2%	x
Oc1ccc(-c2nc3c4c(ncn3n2)-c2ccccc2CC42CCCC2)cc1	5%	1%	22µM*	u	0%	-7%
O=C(c1ccccc1)c1ccc2nc(Nc3cc(Cl)ccc3O)c3nncn3c2c1	-10%	0%	u	18µM*[quencher]	-2%	x
CCCCCCCCCCCCCO	x	4%[201 µM]	x	x	-1%[201 µM]	x
COc1ccc2c(c1)-c1c(sn(-c3ccccc3)c1=S)C(C)(C)N2	u	-5%	u	14µM*[quencher]	0%	8%
CCn1c2ccccc2c2cc(NC(=O)COC(=O)c3cc(Cl)c(N)cc3OC)ccc21	u	-5%	4%	10µM*[quencher]	-8%	0%
SMILES	Tau ThT inhib	TRb-SRC2 inh	Tau FP inhib	Tau fluor counter	TR SRC2 fluor cs	RGS12 GoLoco inh
Cc1ccccc1-n1sc2cc(F)ccc2c1=O	10µM*	-4%	25µM*	-14%	-1%	28µM*
Oc1cccc2c(NC(=S)Nc3ccc(SC(F)F)cc3)cccc12	10µM*	6%	u	11µM*[quencher]	-1%	-14%
CCCCNc1cc(NC2CCCCC2)c2c3c(onc13)-c1ccccc1C2=O	u	5%	1%	u	12%	x
O=c1c(CCc2ccccc2)nc2cnc(N3CCNCC3)nc2n1Cc1ccc(F)cc1	x	x	x	x	x	3%
CCOC(=O)C1=c2s/c(=C\c3ccncc3)c(=O)n2C(N)=C(C(=O)OC)C1c1ccncc1 (stereo unspecified)	u	4%	-12%	-18%	-1%	11%
O=C1S/C(=C\c2ccc(N3CCOCC3)o2)C(=O)N1c1ccccc1	11µM*	-2%	u	-24%	3%	139%
CCc1cc2c(=O)c(-c3ccc4c(c3)OCCO4)coc2cc1OS(C)(=O)=O	-17%	9%	-8%	-29%	-2%	10%
CC(=O)/C(N=Nc1ccc2c(c1)OCCO2)=C(\C)O	10µM*	2%	0%	-14%	-1%	6%
O=C(O)c1ccccc1Nc1ccc([N+](=O)[O-])cc1	10µM*	-3%	4%	0%	-3%	8%
Nc1[nH]n(-c2ccccc2)c(=O)c1N=Nc1ccccc1	2.5µM*	-2%	12%	5µM*[quencher]	-7%	2%
COC1=C/C(=C/c2c(O)c(C#N)c3ccccn23)C=CC1=O	14µM*	0%	-11%	-21%	1%	197%
O=C(/C=C/c1cccc(F)c1)Nc1cc(S(=O)(=O)N2CCOCC2)ccc1N1CCCC1	-4%	-1%[53 µM]	9%	-5%	-3%[53 µM]	-18%
O=C(Nc1ccc(C(F)(F)F)cc1)c1cc(S(=O)(=O)NCC2COc3ccccc3O2)ccc1F (stereo unspecified)	7%	3%	13µM*	u	-6%	-1%
CO/N=C1\C[C@]2(C[C@@H]3C[C@@H](C/C=C(\C)C[C@@H](C)/C=C/C=C4\CO[C@@H]5[C@H](O)C(C)=C[C@@H](C(=O)O3)[C@]45O)O2)O[C@H](/C(C)=C/C(C)C)[C@H]1C	x	7%[201 µM]	x	x	0%[201 µM]	x
Cc1cc(C)c2nc(NNC(=O)c3ccc(S(=O)(=O)N4CCCCC4)cc3)sc2c1	22µM*	8%	u	u	-1%	-12%
CC(/C=C1\SC(=S)N(CCCC(=O)Nc2ccc(C(=O)O)cc2)C1=O)=C\c1ccccc1	14µM*	-1%	-12%	-14%	1%	29%
Cn1nc([N+](=O)[O-])c(C(C#N)c2nc3ccccc3n2C)c(Cl)c1=O (stereo unspecified)	16µM*	-7%	-5%	u	-1%	-37%

Compound activity (PubChem BioAssay)
